In the library only some 2.1% were active in any assay of this set; here they are far more common.
PABP1 MLLE inh: blocks PAM2 peptide binding to the PABP1 MLLE domain. P11940. GST-MLLE / FITC-PAM2 fluorescence polarization. inhibition, % at 20 µM. actives 0.36% (n = 360,000); in the data active = inhibition above about 35%, passing the limit was not always enough;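 note: plate controls were DMSO wells with GST-MLLE for no effect and wells lacking GST-MLLE protein for full effect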
eIF4H FP inh: inhibitors of RNA binding by human eIF4H. Q15056. eIF4H fluorescence polarization binding assay. inhibition, % at 35 µM. actives 0.94% (n = 290,000). AID 2012;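 note: calls also rest on retests at 20 µM and on dose response follow-up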
NRP1-CendR mod: NRP-1/CendR interaction modulation. FAM-RPARPAR peptide binding to NRP-1, fluorescence polarization. O14786. actives 0.85% (n = 360,000). inhibition, % at 25 µM;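 active = inhibition or corrected inhibition above about 18%, plus a signal ratio from 0.5 to 1.5, limit read from the data, passing the limit was not always enough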
PABP FP inh: PABP-poly(A) binding inhibition. P11940. AID 2014. inhibition, % at 35 µM. PABP-poly(A) RNA binding, fluorescence polarization. actives 1% (n = 290,000);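 note: calls also rest on retests at 20 µM and on dose response follow-up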
Numbers without * were called inactive; u = inconclusive; x = not tested or not shown; + = active, no number. Unless noted, the rule behind the calls is not given here.

SMILES	PABP1 MLLE inh	eIF4H FP inh	NRP1-CendR mod	PABP FP inh
CN(C)c1ccc(N=Cc2nc(-c3ccccc3)oc2OC(=O)c2cccc(Cl)c2)cc1	-64	1	28*	5
COc1ccc(-c2csc(N(CCCN(C)C)C(=O)c3ccc(Br)cc3)n2)cc1	2	-7	22*	-12
CCS(=O)(=O)c1ccc(C=NNc2nc3ccccc3o2)cc1	-6	x	18*	x
COc1ccc(NC(=O)CN(C)C(=O)C(NC(=O)c2ccco2)C(C)C)cc1 (stereo not drawn)	-3	x	-7	x
COc1ccc([N+](=O)[O-])cc1N(CC(O)CN1CCOCC1)S(=O)(=O)c1ccccc1 (stereo not drawn)	-2	-7	5	4
Cn1c(CC(=O)Nc2ccccc2F)nnc1SCC(=O)Nc1ccccc1Br	8	-1	3	2
O=C(NCCN1CCCCCC1)C1CCN(S(=O)(=O)N2CCOCC2)CC1	-8	21	23*	-2
O=C(CC1SC(=O)N(c2ccccc2)C1=O)Nc1ccccc1 (stereo not drawn)	49*	-2	3	-3
CCN1CCN(C(CNS(=O)(=O)c2ccc(Cl)cc2)c2cccnc2)CC1 (stereo not drawn)	-9	7	-13	-7
Cn1nc(C(F)(F)F)c(C#N)c1N1CCN(c2cccc(C(F)(F)F)c2)CC1	10	-2	39*	-1
CC(C)(C)OC(=O)Nc1ncnc2c1ncn2C1OC(CO)C2OC(C)(C)OC21 (stereo not drawn)	19	0	-4	-8
CCOc1ccc(N2C(=O)/C(=C\c3ccccc3OC)S(=O)(=O)C2c2cccc([N+](=O)[O-])c2)cc1 (stereo not drawn)	4	-2	10	-3
Cc1ccc(NNS(=O)(=O)c2ccc(C)cc2)cc1	13	-11	28*	2
Cc1ccc(C(=O)N2CCN(c3ccc4c(c3)C3CC4CCN3C(=O)OCc3ccccc3)CC2)cc1 (stereo not drawn)	-8	x	-3	x
O=S(=O)(C(=CNc1ccccc1)S(=O)(=O)c1ccccc1)c1ccccc1	7	2	2	6
COC(=O)/C=C1/SC(=NC(=O)c2cccc([N+](=O)[O-])c2)NC1=O	27	-13	-26	4
CSc1ccc(CN(C)C(=O)c2cccc(S(=O)(=O)NCc3ccccc3)c2)cc1	7	25	7	57*
CCN(CC)S(=O)(=O)c1cccc(-c2nnc(SCC(=O)c3cc(C)n(C)c3C)o2)c1	-132	100	4	125*
CNC(=O)NC(=S)NC(=O)c1ccccc1Cl	34	-6	8	-9
CCC(C)(C)NC(=O)C(c1ccc(OC)cc1)N(Cc1ccc(OC)cc1)C(=O)CCC(=O)Nc1cc(C)on1 (stereo not drawn)	12	6	8	7
Cc1cccc(NS(=O)(=O)c2cccs2)c1	-13	2	36*	-1
COc1ccc(NC(=O)/C=C/c2cccc(F)c2)cn1	59	u	19*	-4
COc1ccc(CNC(=O)C2CC(c3ccccc3[N+](=O)[O-])=NO2)cc1 (stereo not drawn)	6	-8	-90	-2
CCc1onc(C)c1C(=O)Nc1cc(C)ccc1OC	14	3	34*	-9
O=C(O)C1CC(=O)N(c2ccc(Br)cc2)C1 (stereo not drawn)	6	-5	4	9
SMILES	PABP1 MLLE inh	eIF4H FP inh	NRP1-CendR mod	PABP FP inh
N#Cc1ccc2c(=O)n(-c3ccccc3)sc2c1	39*	x	3	x
Cn1c(=O)n(C)c2cc([N+](=O)[O-])c(N3CCN(C(=O)c4cccc(Cl)c4)CC3)cc21	12	+	0	50*
CC(=O)Nc1ccc(NC(=O)c2ccccc2Br)cc1	0	x	7	x
COc1ccc(C2NC3=C(CCC3)C3(C#N)C4(N=C(N)C23C#N)OCCO4)cc1 (stereo not drawn)	-19	72*	8	64*
Cc1c(NC(=S)NC(=O)C(C)(C)C)cccc1[N+](=O)[O-]	34	+	-2	120*
Fc1ccc(-c2onc3ccc(C4OCCO4)cc23)cc1	-6	26	2	6
Cn1c(=O)n(C)c2cc([N+](=O)[O-])c(N3CCN(C(=O)c4cccc(F)c4)CC3)cc21	22	7	5	-4
CCC(CC)C(=O)Nc1cc([N+](=O)[O-])ccc1Cl	2	-3	16	68*
CN(C(=O)COC(=O)c1nc(-c2ccccc2)n(-c2ccccc2)n1)C1CCS(=O)(=O)C1 (stereo not drawn)	-2	6	40*	16
CS(=O)(=O)c1ccc(Cl)c(NC(=O)CSc2nnc(-c3cccs3)n2N)c1	-9	x	-2	x
CC(C(=O)NN=C(c1ccccc1)c1ccccc1)N1CCOCC1 (stereo not drawn)	3	-11	26*	-10
COC(=O)c1c(NC(=O)CN2C(=O)NC3(CCC(C)CC3)C2=O)sc2c1CCC2 (stereo not drawn)	12	x	-2	x
